# Measurements taken from PubChem BioAssay (NCI).
# About 83,000 compounds went through this panel and 20% of them were active in at least one assay; those are over-represented in the sample as a whole.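 Note: values are percent growth. 100 is the growth of untreated cells, values between 100 and 0 indicate rising inhibition; between -100 and 0 indicates cell death.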 Active and inactive are the calls of the source. The calls were made as follows: active = growth percent below 10; inactive = the rest.
# Test system: BT-549 breast
# Assay: NCI-60 one-dose screen, 48 h (100 = growth as untreated, 0 = no growth, -100 = all killed)
# Settings: 10 µM
row,Compound,growth
1,O=C(NO)c1ccc(CNC(=O)[C@H]2Cc3c([nH]c4ccccc34)[C@H](c3ccccc3)N2)cc1,55.4% (inactive)
2,COc1ccc2cc([C@H](C)C(=O)NCc3ccccc3)ccc2c1,42.8% (inactive)
3,Cc1noc2c(Cc3ccccc3)nn(CC(=O)N/N=C/c3ccc(F)cc3)c(=O)c12,64.1% (inactive)
4,COc1cnc2c(c1)C(=O)c1c-2n(CCCNCCO)c(=O)c2cc(OC)c(OC)cc12,40.7% (inactive)
5,CN1CCc2c(sc3ncnc(N/N=C/c4cn(-c5ccccc5)nc4-c4ccc(Cl)cc4)c23)C1,41.1% (inactive)
6,N#Cc1c(NC(=O)c2ccc(C(F)(F)F)cc2C(F)(F)F)sc2c1CCC(=O)C2,-65.3% (active)
7,O=C1N/C(=N\c2nccs2)S/C1=C\c1cccs1,44.2% (inactive)
8,CC(=O)c1ccc(Nc2nc(SC(C)C)nc(-c3ccccc3)c2C#N)cc1,90.7% (inactive)
9,O=C(CNc1nc(-c2ccccc2)cs1)Nc1ccc([N+](=O)[O-])cc1Cl,8.83% (active)
10,O=C(NO)c1ccc(Cn2ccc3c(Nc4ccccc4)ncnc32)cc1,27.4% (inactive)
11,O=C(NO)c1ccc(CN2CCN(c3nc(-c4ccccc4)c4ccccc4n3)CC2)cc1,35.8% (inactive)

# Test system: MDA-MB-435 melanoma
# Assay: as above
# Settings: 10 µM
row,Compound,growth
1,COc1ccc(-c2cc(C(=O)N=Nc3c(O)[nH]c4ccc(Br)cc34)c3ccccc3n2)cc1,52.7% (inactive)
2,CC(=O)c1ccc(Nc2nc(SCCC(C)C)nc(-c3ccc(F)cc3)c2C#N)cc1,73.8% (inactive)
3,Clc1cccc(N/N=C/c2c[nH]c3ccccc23)n1,19.8% (inactive)
4,O=[N+]([O-])c1ccc(-c2nc(-c3ccccc3)c(-c3ccccc3)n2-c2ccc(S(=O)(=O)Nc3ncccn3)cc2)cc1,46.5% (inactive)
5,O=C(CSc1nnc(-c2ccc3nc(-c4ccc(Cl)cc4)[nH]c3c2)o1)Nc1ccc(Cl)cc1,-65.8% (active)
6,CCOC(=O)c1c(CSc2ccccc2)n(C)c2cc(CN(C)C)c(O)c(CN(C)C)c12,54% (inactive)
7,N#Cc1c(NC(=O)c2cccc(C(F)(F)F)c2)sc2c1CCC(O)=C2,9.7% (active)
8,Cc1ccc(-c2nc(Nc3ccc(S(N)(=O)=O)cc3)c3ccccc3n2)cc1,57% (inactive)
9,Cc1ccc2nc(COc3ccc(C(=O)NNC(=S)NC(=O)c4ccccc4)cc3)[nH]c2c1,64.3% (inactive)
10,O=C(CNc1nc(-c2ccccc2)cs1)Nc1cccc([N+](=O)[O-])c1,-77.9% (active)
11,CC(=O)Nc1ccc(-c2cn(-c3cccc(C(=O)Nc4cccc(OC(F)(F)F)c4)c3)nn2)cn1,61.4% (inactive)
12,OCCCNc1oc(-c2ccccc2)nc1[P+](c1ccccc1)(c1ccccc1)c1ccccc1,6.46% (active)
13,CC(C)Sc1nc(NC2CC2)c(C#N)c(-c2ccccc2)n1,98.6% (inactive)
14,OCCNc1oc(-c2ccccc2)nc1[P+](c1ccccc1)(c1ccccc1)c1ccccc1,4.92% (active)
15,C/C(=C\c1ccc(O)cc1O)c1ccc2ccc(O)cc2[o+]1,21.4% (inactive)
16,Cc1noc2c(Cc3ccc([N+](=O)[O-])cc3)nn(CC(=O)N/N=C/c3ccc(Cl)cc3)c(=O)c12,76.3% (inactive)
17,CCOC(=O)CNC(=O)CN(Cc1ccccc1)C(=O)[C@@]1(C)CCC[C@]2(C)[C@H]3CC4C(C(C)C)=C[C@]3(CC[C@H]21)[C@@H]1C(=O)CCC(=O)[C@H]41,70.6% (inactive)
18,O=C(CSc1nnc(-c2c[nH]c3ccccc23)n1-c1ccccc1)c1ccc(Cl)cc1,79.2% (inactive)
19,COc1ccc(-c2cc(C(=O)N=Nc3c(O)[nH]c4ccc(F)cc34)c3ccccc3n2)cc1,65.2% (inactive)
20,O=C1Nc2ccc(Cl)cc2/C1=C/c1ccc(OCc2ccccn2)cc1,76.9% (inactive)
21,Cc1noc2c(Cc3ccccc3)nn(CC(=O)N/N=C/c3ccc(Cl)cc3)c(=O)c12,75.8% (inactive)
22,COc1ccc2[nH]c(=O)c(CSc3cccc(N)c3)cc2c1,31.6% (inactive)
23,COc1ccc(C(=O)/C=C/c2cc(F)cc(C(F)(F)F)c2)cc1S(N)(=O)=O,-56.2% (active)
24,Nc1cc(-c2cccc(C(=O)NCc3ccc4c(c3)OCO4)c2)ccn1,102% (inactive)
25,Cc1ccc(/C(N)=N/c2sc(-c3ccccc3)nc2-c2ccccc2)cc1,79.6% (inactive)
26,CN(C(=O)c1ccc(C(C)(C)C)cc1)c1sc2c(c1C#N)CCC(=O)C2,14.7% (inactive)
